# Several values for one entry are separate records, joined by “and”; a condition that tells them apart may be missing. Equal values may be shown once. Records with an inconclusive call do not appear. Activity calls are given as the source filed them. How the source made its calls: active means hit-call score of the fitted dose curve at least 0.9, where 1 is the maximum; inconclusive means response in the unintended direction; inactive means score below 0.9.
# Columns and labels:
# [1] = molecular target: rat CYP3A2, Cyp3a2 (gene 266682) (UniProt P05183); test: NVS_ADME_rCYP3A2: NovaScreen (NVS) CYP450-related Enzyme Activity (ADME) Assay for rat CYP3A2 (AID 2283128)
# rat CYP3A2, Cyp3a2 (gene 266682), sequence (P05183 whole entry, looked up): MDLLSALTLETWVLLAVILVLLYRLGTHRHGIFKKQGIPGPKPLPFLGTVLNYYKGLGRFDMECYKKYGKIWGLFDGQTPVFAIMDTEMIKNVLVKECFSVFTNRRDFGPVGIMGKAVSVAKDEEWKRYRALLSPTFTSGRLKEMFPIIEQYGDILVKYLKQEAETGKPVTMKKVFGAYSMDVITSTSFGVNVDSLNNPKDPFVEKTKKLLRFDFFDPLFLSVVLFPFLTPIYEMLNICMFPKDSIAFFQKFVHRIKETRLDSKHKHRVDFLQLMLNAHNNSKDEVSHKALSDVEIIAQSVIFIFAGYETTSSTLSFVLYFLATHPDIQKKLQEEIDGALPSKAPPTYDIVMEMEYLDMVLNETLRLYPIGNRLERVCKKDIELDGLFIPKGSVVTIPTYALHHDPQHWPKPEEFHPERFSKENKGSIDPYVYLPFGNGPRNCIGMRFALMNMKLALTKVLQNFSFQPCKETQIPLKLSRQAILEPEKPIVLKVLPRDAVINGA
# Summary of the method: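 Fluorescence readout of extracted rat CYP3A2 activity 0.5 h post-dose, acetonitrile as negative control. Single-point testing in duplicate at 10 uM, followed by concentration series to a 20 uM maximum for actives.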
# [2] = molecular target: human AMP-activated Protein Kinase, alpha 1 (AMPKa1), PRKAA1 (gene 5562) (UniProt Q13131); test: NVS_ENZ_hAMPKa1: NovaScreen (NVS) Enzymatic Assay for human AMP-activated Protein Kinase, alpha 1 (AMPKa1) (AID 2283130)
# human AMP-activated Protein Kinase, alpha 1 (AMPKa1), PRKAA1 (gene 5562), sequence (Q13131 whole entry, looked up): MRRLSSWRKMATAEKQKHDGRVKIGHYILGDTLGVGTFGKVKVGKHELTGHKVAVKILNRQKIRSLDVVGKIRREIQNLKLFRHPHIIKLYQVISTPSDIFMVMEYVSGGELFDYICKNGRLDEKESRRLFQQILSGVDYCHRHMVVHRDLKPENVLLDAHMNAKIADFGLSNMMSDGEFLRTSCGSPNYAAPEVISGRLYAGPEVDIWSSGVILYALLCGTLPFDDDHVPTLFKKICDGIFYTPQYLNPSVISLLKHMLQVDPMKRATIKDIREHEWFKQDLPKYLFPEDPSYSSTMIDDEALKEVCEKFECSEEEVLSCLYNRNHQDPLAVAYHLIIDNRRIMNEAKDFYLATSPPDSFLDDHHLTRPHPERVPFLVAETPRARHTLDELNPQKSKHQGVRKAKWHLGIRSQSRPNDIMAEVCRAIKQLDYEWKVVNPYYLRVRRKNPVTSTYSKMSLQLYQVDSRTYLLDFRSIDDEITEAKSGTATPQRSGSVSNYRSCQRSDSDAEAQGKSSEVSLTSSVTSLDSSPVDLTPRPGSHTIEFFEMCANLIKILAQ
# Summary of the method: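 Compounds were screened in duplicate at 25 uM, and those reaching ~30% inhibition were titrated up to 50 uM. The enzyme was recombinant human AMPKα1, and kinase turnover was read by fluorescence/mobility shift 1 h post-dosing as loss of signal versus DMSO.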
# [3] = molecular target: human Caspase 10 (CASP10), CASP10 (gene 843) (UniProt Q92851); test: NVS_ENZ_hCASP10: NovaScreen (NVS) Enzymatic Assay for human Caspase 10 (CASP10) (AID 2283133)
# human Caspase 10 (CASP10), CASP10 (gene 843), sequence (Q92851 whole entry, looked up): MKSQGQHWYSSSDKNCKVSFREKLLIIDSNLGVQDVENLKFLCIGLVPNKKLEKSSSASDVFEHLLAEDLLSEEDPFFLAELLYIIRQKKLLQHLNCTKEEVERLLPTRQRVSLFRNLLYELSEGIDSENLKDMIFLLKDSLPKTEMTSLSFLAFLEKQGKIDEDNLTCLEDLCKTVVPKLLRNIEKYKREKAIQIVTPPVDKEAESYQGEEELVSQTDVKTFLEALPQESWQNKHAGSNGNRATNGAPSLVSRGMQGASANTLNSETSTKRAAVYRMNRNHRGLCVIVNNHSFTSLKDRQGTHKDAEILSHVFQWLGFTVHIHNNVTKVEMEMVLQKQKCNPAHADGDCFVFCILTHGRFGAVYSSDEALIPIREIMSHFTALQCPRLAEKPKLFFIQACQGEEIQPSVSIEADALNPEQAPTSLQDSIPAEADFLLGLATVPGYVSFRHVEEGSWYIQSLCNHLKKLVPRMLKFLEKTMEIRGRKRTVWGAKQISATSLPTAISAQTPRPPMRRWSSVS
# Summary of the method: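 Fluorescence-intensity enzyme read-out of E. coli-expressed CASP10 activity, 1 h after compound. Single-point duplicates at 25 uM preceded concentration-response testing (top 50 uM) of hits; inhibition expressed as signal loss versus DMSO.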
smiles,measurement,setting,value
O=C1C2(Cl)C3(Cl)C4(Cl)C(Cl)(Cl)C5(Cl)C3(Cl)C1(Cl)C5(Cl)C24Cl (centres undefined),AC50,[1],3.98 µM (active) and 7.08 µM (active) and 1.19 µM (active)
Clc1ccc(C2(Cn3cncn3)CC(Br)CO2)c(Cl)c1 (centres undefined),AC50,[1],1.91 µM (active)
CC(=O)[O][Hg][c]1ccccc1,AC50,[2],14 µM (active)
O=C(O)C(F)(F)C(F)(F)C(F)(F)C(F)(F)C(F)(F)C(F)(F)C(F)(F)C(F)(F)C(F)(F)C(F)(F)F,outcome,[3],inactive

# Reference: PubChem BioAssay (EPA / NIEHS)
